Screening data deposited in PubChem by several laboratories.
KKLEB cytotox: cytotoxicity in KKLEB CF airway cells, primary screen, cytotoxicity control for CF NF-kB inhibitor project, cell-based, uHTS, fluorescence assay plates; 360,000 compounds, 0.36% hits; KKLEB CF airway cells viability, ATPlite luminescence, overnight; hits give low values; cells stimulated with P. aeruginosa culture filtrate; activity change (cytotoxicity), % at 5 µM;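 active means corrected activity change at or below -50% at 5 µM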
Peg3 promoter: Peg3 promoter-driven luciferase inhibitors, primary screen, cell-based, HeLa, luciferase luminescence; HeLa PEG-Prom luciferase reporter, overnight; inhibition, % at 20 µM; 360,000 compounds, 1.7% hits;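 active means inhibition of at least 50% at 20 µM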
HIF-2a block: HIF-2a reporter inhibitors, primary screen, luminescence, 786-0 RCC cells; 786-0 RCC cells HIF-2a reporter, luciferase luminescence, overnight; inhibition, % at 18.8 µM; AID 624352, 2012; 360,000 compounds, 0.72% hits;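 active means inhibition of the luminescence signal of 40% or more relative to plate controls, in a single-dose primary screen at 18.75 µM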
CHOP inhibitor: inhibitors of CHOP promoter induction, primary screen, cell-based, unfolded protein response, luciferase reporter; CHO-K1 CHOP-promoter luciferase, tunicamycin-induced, 15-18 h; inhibition, % at 10 µM; 220,000 compounds, 3.8% hits;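 active means compounds that reduced the stress-induced luciferase reporter signal by more than about 70% of percent inhibition, limit read from the data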;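 further: 0% = tunicamycin plus vehicle and 100% = wells without tunicamycin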
TRPM1 prom inh: inhibitors of MITF-dependent TRPM1 promoter reporter, primary screen, cell-based, SK-MEL-5, single point, luciferase | SK-MEL-5 TRPM1 promoter luciferase, 24 h | inhibition, % at 12.5 µM | 330,000 compounds, 0.83% hits;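 active means mean inhibition across replicates of 60% or more, whatever share of single replicates reaches that level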
CF NFkB inh: inhibitors of PAF-induced NF-kB signaling, primary screen, cell-based, GFP fluorescence, uHTS. KKLEB NF-kB-GFP reporter, GFP fluorescence overnight. inhibition, % at 5 µM. 360,000 compounds, 0.86% hits. AID 588850, 2011;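 active means at least 50% inhibition at 5 µM, scaled per plate between neutral and stimulator controls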;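 further: PAF is a Pseudomonas aeruginosa culture filtrate used as stimulus; plate controls were PAF-stimulated DMSO wells for no effect and unstimulated DMSO wells for full effect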
* marks the source's active call; other numbers are inactive results. A selection: hits, their analogues and other compounds. The true share with any hit is near 4.3%.

CSc1ccc(-c2nc(CSCC(=O)N3CCOCC3)c(C)o2)cc1 was read as KKLEB cytotox 14, Peg3 promoter -111, HIF-2a block -96, CHOP inhibitor 12, TRPM1 prom inh 4 and CF NFkB inh -18.
`Cc1cc(C)n2nc(-c3sccc3-n3c(C)ccc3C)cc2n1` gave KKLEB cytotox 2, Peg3 promoter -22, HIF-2a block -65, CHOP inhibitor 76*, TRPM1 prom inh -19 and CF NFkB inh 3.
C=CCOC(=O)N1CCN(c2cccc(C(F)(F)F)c2)CC1 was read as KKLEB cytotox 3, Peg3 promoter -16, HIF-2a block -7, CHOP inhibitor 81*, TRPM1 prom inh -6 and CF NFkB inh 8.
Screening COc1cc(/C=N/N=C2\CC3CCC2(C)C3(C)C)ccc1O (configuration not stated) returned KKLEB cytotox 10, Peg3 promoter 14, HIF-2a block 15, CHOP inhibitor 77*, TRPM1 prom inh 7 and CF NFkB inh -22.
CCC(Oc1ccccc1)C(=O)Nc1nnc(C)s1 (configuration not stated) was read as KKLEB cytotox 4, Peg3 promoter 12, HIF-2a block 3, CHOP inhibitor 38, TRPM1 prom inh 2 and CF NFkB inh -3.
CC1(C)OC2CC3C4CCC5=CC(=O)CCC5(C)C4(F)C(O)CC3(C)C2(C(=O)CO)O1 (configuration not stated) was read as KKLEB cytotox 3, Peg3 promoter -17, HIF-2a block 13, TRPM1 prom inh -5 and CF NFkB inh 96*.
`Cc1cc(C)n(-c2ccc(C(=O)N3CCN(S(=O)(=O)c4ccc(Br)cc4Cl)CC3)cc2)n1` gave KKLEB cytotox -8, Peg3 promoter 25, HIF-2a block 6 and CF NFkB inh -5.
`Cn1nccc1C(=O)NC1CCN(Cc2ccccc2)CC1` gave KKLEB cytotox 17, Peg3 promoter 14, HIF-2a block 18, TRPM1 prom inh 17 and CF NFkB inh -20.
For CCCCn1c(N)c(N(CCC(C)C)C(=O)C2CCCO2)c(=O)[nH]c1=O (configuration not stated) the results were KKLEB cytotox 17, Peg3 promoter -3, HIF-2a block 7, TRPM1 prom inh 5 and CF NFkB inh -21.
O=C(COc1ccccc1Cl)NNC(=O)c1ccc2c(=O)n3c(nc2c1)CCC3 was read as KKLEB cytotox 12, Peg3 promoter 0, HIF-2a block 6, TRPM1 prom inh 3 and CF NFkB inh -17.
`COCCNC(=O)C1CCCN(C(=O)c2sc(-c3ccccc3)nc2C)CC1` (configuration not stated) gave KKLEB cytotox 11, Peg3 promoter -1, HIF-2a block 9 and CF NFkB inh -6.
`O=c1c2cc(NC(=S)NCCCN3CCC(Cc4ccccc4)CC3)ccc2nc2n1CCCCC2` gave KKLEB cytotox -19, Peg3 promoter 94*, HIF-2a block 10, CHOP inhibitor 47, TRPM1 prom inh 23 and CF NFkB inh 24.
For CCCCCc1ccc(-c2ccc(=O)[nH]n2)cc1 the results were KKLEB cytotox 2, Peg3 promoter -83, HIF-2a block -101, CHOP inhibitor 93*, TRPM1 prom inh -11 and CF NFkB inh 10.
`CCCCC1CCC(C(=O)N(CC(C)C)c2c(N)n(CCCC)c(=O)[nH]c2=O)CC1` (configuration not stated) gave KKLEB cytotox -11, Peg3 promoter 14, HIF-2a block 18, TRPM1 prom inh 74* and CF NFkB inh 13.
`O=C(C[C@H]1C/C=C\C[C@H](NC(=O)OCC2c3ccccc3-c3ccccc32)C(=O)O[C@H](c2ccccc2)CNC1=O)N[C@H](CO)Cc1ccccc1` gave KKLEB cytotox -96*, Peg3 promoter 87*, HIF-2a block 7, TRPM1 prom inh 33 and CF NFkB inh 86*.
For CCCCNC(=O)c1nc(-c2ccccc2)oc1-c1ccc(Cl)cc1 the results were HIF-2a block -81.
